From PubChem BioAssay (EPA / NIEHS)
Several values for one entry are separate records, joined by “and”; a condition that tells them apart may be missing. Identical values can stand only once. Results filed as inconclusive are left out. Some structures have more than one record in an assay (separate samples or runs), and their calls can disagree. Activity calls are given as the source filed them. The calls were made as follows, unless noted: active = hit-call score of the fitted dose curve at least 0.9, where 1 is the maximum; inconclusive = response in the unintended direction; inactive = score below 0.9.

Columns and labels:
[1] = read-out: UDP glucuronosyltransferase (UGT1A1), UGT1A1 (gene 54658); experiment: LTEA_HepaRG_UGT1A1: Life Technologies and Expression Analysis (LTEA) Assay for UDP glucuronosyltransferase (UGT1A1) using HepaRG (AID 2283538; active = hit-call score of the fitted dose curve at least 0.9, where 1 is the maximum; inactive = score below 0.9); settings: mRNA level, 48 h; actives raise or lower the signal
Outline: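 UGT1A1 transcript level, measured by qRT-PCR with three housekeeping genes for normalization, after 48 h treatment of human HepaRG cells (0.5% DMSO, duplicates, up to 100 uM, half-log steps, 8 points). Curves fit both directions against DMSO baseline.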

[2] = read-out: UDP glucuronosyltransferase (UGT1A6), UGT1A6 (gene 54578); experiment: LTEA_HepaRG_UGT1A6: Life Technologies and Expression Analysis (LTEA) Assay for UDP glucuronosyltransferase (UGT1A6) using HepaRG (AID 2283539; active = hit-call score of the fitted dose curve at least 0.9, where 1 is the maximum; inactive = score below 0.9); settings: mRNA level, 48 h; actives raise or lower the signal
Outline: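 Expression was quantified by TaqMan qRT-PCR on Fluidigm arrays with ACTB/GAPDH/POLR2A normalization and bidirectional fitting against 0.5% DMSO. HepaRG cells (~100,000/well) were treated in duplicate for 48 h at eight half-log concentrations up to 100 uM in serum-free induction medium.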

[3] = read-out: X-box binding protein 1 (XBP1), XBP1 (gene 7494); experiment: LTEA_HepaRG_XBP1: Life Technologies and Expression Analysis (LTEA) Assay for X-box binding protein 1 (XBP1) using HepaRG (AID 2283540; active = hit-call score of the fitted dose curve at least 0.9, where 1 is the maximum; inactive = score below 0.9); settings: mRNA level, 48 h; actives raise or lower the signal
Outline: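 XBP1 transcript by qRT-PCR (housekeeping-normalized: ACTB, GAPDH, POLR2A) after 48 h chemical treatment of HepaRG cells, 8-point half-log series topping at 100 uM, vehicle 0.5% DMSO. Gain and loss of signal fitted relative to DMSO.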

[4] = LTEA_HepaRG_LDH_cytotoxicity: Cytotoxicity Assessment in the Life Technologies and Expression Analysis (LTEA) Assay (AID 2283563)
Outline: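 LDH release into culture medium read after 48 h chemical treatment of HepaRG cells. Duplicate wells, eight-point half-log series topping at 100 uM, 0.5% DMSO vehicle and baseline.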

[5] = target: Cellular tumor antigen p53 (Homo sapiens) (UniProt P04637); experiment: TOX21_p53_BLA_p2_ratio: Tox21 HCT-116 p53 Agonism Beta-lactamase Assay, Ratio, Phase 2 (AID 2283592)
Cellular tumor antigen p53 (Homo sapiens), sequence (P04637 whole entry, looked up): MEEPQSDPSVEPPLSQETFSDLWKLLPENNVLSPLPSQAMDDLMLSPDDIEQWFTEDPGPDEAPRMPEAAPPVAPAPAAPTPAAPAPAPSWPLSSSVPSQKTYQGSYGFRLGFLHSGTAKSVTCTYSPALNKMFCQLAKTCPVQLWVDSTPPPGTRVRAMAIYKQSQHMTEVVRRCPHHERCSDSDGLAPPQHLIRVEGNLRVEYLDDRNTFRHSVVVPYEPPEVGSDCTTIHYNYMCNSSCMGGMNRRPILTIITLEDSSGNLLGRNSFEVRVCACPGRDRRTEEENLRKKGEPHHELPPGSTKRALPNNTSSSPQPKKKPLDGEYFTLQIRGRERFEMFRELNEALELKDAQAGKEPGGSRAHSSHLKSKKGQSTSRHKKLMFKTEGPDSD
Outline: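 Read-out is the blue/green (460/530 nm, 405 nm excitation) ratio after 2 h CCF4-AM loading, fitted as gain versus DMSO. Compounds, pinned at 217-fold dilution from DMSO stocks, stayed 16 h on HCT-116 beta-lactamase reporter cells seeded 5 h earlier.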

[6] = target: Cellular tumor antigen p53 (Homo sapiens) (UniProt P04637); experiment: TOX21_p53_BLA_p3_ratio: Tox21 HCT-116 p53 Agonism Beta-lactamase Assay, Ratio, Phase 3 (AID 2283596)
Outline: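 Cells were seeded at 4000/well, rested 5 h at 37C, then dosed with DMSO compound solutions (217-fold dilution) for 16 h. CCF4-AM substrate was loaded for 2 h at room temperature, and the 460/530 nm emission ratio was fitted for gain of signal versus DMSO.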

[7] = TOX21_p53_BLA_p4_viability: Viability Assessment in the Tox21 HCT-116 p53 Agonism Beta-lactamase Assay, Phase 4 (AID 2283597);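 also: hits lower the luminescence signal meaning cytotoxicity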
Outline: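 Cytotoxicity as reduced cellular ATP (CellTiter-Glo luminescence, 30 min room temperature), measured in the same wells following the CCF4 FRET p53 reading. Human HCT-116 cells received compounds in DMSO (217-fold dilution) for 16 h.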

[8] = target: Cellular tumor antigen p53 (Homo sapiens) (UniProt P04637); experiment: TOX21_p53_BLA_p5_ratio: Tox21 HCT-116 p53 Agonism Beta-lactamase Assay, Ratio, Phase 5 (AID 2283599)
Outline: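 HCT-116 p53-bla cells (4000/well) plated 5 h, dosed with compound (217-fold DMSO dilution) for 16 h at 37 C; CCF4-AM substrate 2 h at room temperature. Activity is the 460/530 nm emission ratio (405 nm excitation), fitted in gain-of-signal direction versus DMSO.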

[9] = target: Cellular tumor antigen p53 (Homo sapiens) (UniProt P04637); experiment: TOX21_p53_BLA_p4_ratio: Tox21 HCT-116 p53 Agonism Beta-lactamase Assay, Ratio, Phase 4 (AID 2283601)
Outline: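 HCT-116 p53 beta-lactamase reporter cells (4000/well) preincubated 5 h, then compound (217-fold dilution of DMSO stock) for 16 h at 37C. CCF4-AM substrate added 2 h at room temperature; 460/530 nm emission ratio fitted upward versus DMSO.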

[10] = Tanguay_ZF_120hpf_MORT_legacy: (Legacy) Oregon State University Tanguay Lab 120 Hour Post-fertilization zebrafish Assay for Mortality (AID 2283633);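 as to AC50: fitted as increase in binary mortality versus DMSO negative control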
Outline: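 Static waterborne exposure from 6 to 120 hpf at 28C of single dechorionated wild-type (5D) embryos per well, 0.64% DMSO final. Death recorded present/absent by brightfield at 24 and 120 hpf.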

[11] = Tanguay_ZF_120hpf_YSE_legacy: (Legacy) Oregon State University Tanguay Lab 120 Hour Post-fertilization zebrafish Assay for Yolk Sac Edema (AID 2283634);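 as to AC50: actives raise the incidence of yolk sac edema above the DMSO baseline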
Outline: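 Presence or absence of yolk sac edema was recorded at 120 hpf in surviving larvae. These were wild-type Tropical 5D embryos, chorion removed at 4 hpf, held in static exposure at 28C from 6 hpf with 0.64% DMSO vehicle.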

[12] = Tanguay_ZF_120hpf_AXIS_legacy: (Legacy) Oregon State University Tanguay Lab 120 Hour Post-fertilization zebrafish Assay for Body Axis Malformation (AID 2283635);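 as to AC50: potency for an increased fraction of larvae scored with body axis malformation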
Outline: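 Binary scoring of axis defects at 120 hpf under brightfield, fitted positive versus DMSO. Tropical 5D embryos, chorion removed by pronase at 4 hpf, were singly exposed in sealed, dark plates at 28C from 6 hpf; DMSO 0.64% final.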

[13] = Tanguay_ZF_120hpf_EYE_legacy: (Legacy) Oregon State University Tanguay Lab 120 Hour Post-fertilization zebrafish Assay for Eye Malformation (AID 2283636);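 also: binary presence or absence of eye malformation scored by brightfield in 120 hpf larvae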
Outline: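 5D wild-type embryos, pronase-dechorionated at 4 hpf; static exposure 6–120 hpf, 28C, dark; DMSO 0.64% final; 5uM trimethyltin chloride positive control. Binary eye-defect scoring at 120 hpf; dead embryos not scored.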

[14] = Tanguay_ZF_120hpf_SNOU_legacy: (Legacy) Oregon State University Tanguay Lab 120 Hour Post-fertilization zebrafish Assay for Snout Malformation (AID 2283637)
Outline: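 Binary brightfield scoring of snout malformation at 120 hpf. Dechorionated 5D wild-type embryos, one per well, static exposure from 6 hpf at 28C, sealed and dark; final DMSO 0.64% (vol/vol), DMSO as baseline; 5uM trimethyltin chloride positive control.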

[15] = Tanguay_ZF_120hpf_JAW_legacy: (Legacy) Oregon State University Tanguay Lab 120 Hour Post-fertilization zebrafish Assay for Jaw Malformation (AID 2283638);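 as to AC50: active means more embryos with jaw malformation than DMSO controls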
Outline: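 Binary jaw-malformation call at 120 hpf by brightfield microscopy. Embryos (Tropical 5D strain, chorion removed at 4 hpf) were dosed statically at 6 hpf, one per well, at 28C with 0.64% DMSO. Embryos that died were not scored.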

[16] = Tanguay_ZF_120hpf_OTIC_legacy: (Legacy) Oregon State University Tanguay Lab 120 Hour Post-fertilization zebrafish Assay for Otic Vesicle Malformation (AID 2283639)
Outline: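 Binary scoring of otic vesicle defects at 120 hpf in zebrafish (Tropical 5D) held under static exposure at 28C, sealed and shaded, with final DMSO 0.64%. Embryos dying by 24 or 120 hpf excluded; fitted positively against DMSO.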

[17] = ATG_XTT_Cytotoxicity: Cytotoxicity Assessment in the Attagene TRANS-FACTORIAL HepG2 Assay (AID 2283584);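 as to AC50: cells exposed to compound for 24 h before reading; active means loss of viability signal versus DMSO baseline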
Outline: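 Viability endpoint from XTT after 24 h chemical exposure of reporter-transfected human HepG2 liver cells; signal loss fitted relative to DMSO negative control.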

[18] = TOX21_p53_BLA_p5_viability: Viability Assessment in the Tox21 HCT-116 p53 Agonism Beta-lactamase Assay, Phase 5 (AID 2283600)
Outline: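 Viability came from CellTiter-Glo ATP luminescence, read after 30 min at room temperature. Before this, HCT-116 p53-bla cells (4000/well) had 16 hours of compound exposure at 37C, with DMSO stocks diluted 217-fold on transfer.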

[19] = TOX21_p53_BLA_p3_viability: Viability Assessment in the Tox21 HCT-116 p53 Agonism Beta-lactamase Assay, Phase 3 (AID 2283593);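 also: cells exposed to compound for 16 h before reading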
Outline: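 HCT116 cells, 4000/well, dosed 5 h after plating by pin transfer (217-fold dilution from DMSO stock) and incubated 16 h at 37C, 5% CO2. Viability read as ATP luminescence with CellTiter-Glo after 30 min at room temperature.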

[20] = TOX21_p53_BLA_p2_viability: Viability Assessment in the Tox21 HCT-116 p53 Agonism Beta-lactamase Assay, Phase 2 (AID 2283591);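 also: compound exposure lasted 16 h at 37 °C; actives lower the ATP signal meaning cytotoxicity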
Outline: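 HCT116 p53-bla cells, 4000/well, dosed after 5 h plating (217-fold dilution of DMSO stocks) and incubated 16 h at 37C. Viability taken as cellular ATP by CellTiter-Glo luminescence after 30 min RT; signal loss marks cytotoxicity.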

Measured: AC50

c1ccc2c(c1)Cc1ccccc1-2
active: [8] 87.3 µM
inactive: [1] | [2] | [3] | [4] | [5] | [6] | [7] | [8] | [9] | [10] | [11] | [12] | [13] | [14] | [15] | [16]

CCCCC(CC)COC(=O)CCCCC(=O)OCc1ccccc1 (stereo not drawn)
not listed: [7] | [8] | [11] | [18] | [19] | [20]
inactive: all other assays above

OCCC(F)(F)C(F)(F)C(F)(F)C(F)(F)C(F)(F)C(F)(F)F
inactive: [1] | [2] | [3] | [4] | [17] | [8] | [18] | [9] | [10] | [15] | [16]

COc1ccc([N+](=O)[O-])cc1N
active: [1] 50 µM
not listed: [4] | [11] | [19] | [20]
inactive: all other assays above

CC(C)(C)c1cccc(C(C)(C)C)c1O
not listed: [11] | [12] | [18] | [19] | [20]
inactive: all other assays above

O=[N+]([O-])c1ccc(O)cc1
not listed: [4] | [11] | [19] | [20]
inactive: all other assays above

CN(C)C=O
not listed: [4] | [13] | [18] | [20]
inactive: all other assays above

O=c1c(-c2ccc(O)cc2)coc2cc(O)ccc12
not listed: [4] | [19] | [20]
inactive: all other assays above

c1ccc2cc3c(ccc4ccccc43)cc2c1
active: [1] 4.24 µM | [3] 17.2 µM | [12] 12.5 µM | [13] 45.6 µM | [14] 46.5 µM | [15] 49.1 µM | [16] 40.6 µM
not listed: [11] | [18] | [19] | [20]
inactive: all other assays above

Oc1cccc(O)c1
not listed: [4] | [19] | [20]
inactive: all other assays above

CCCCCCCCC(=O)O
not listed: [4]
inactive: all other assays above

CC[C@H](C)[C@@H](C(=O)O)n1sc2ccccc2c1=O
not listed: [9] | [11] | [17] | [18] | [19] | [20]
inactive: all other assays above

CCCCCCCCCCCCN1CCCC1=O
active: [17] 155 µM | [6] 67.1 µM | [8] 63.2 µM | [10] 27.6 µM | [11] 47.3 µM | [15] 46.6 µM
not listed: [4] | [18] | [19] | [20]
inactive: all other assays above

CC#C[C@]1(O)CC[C@H]2[C@@H]3CCC4=CC(=O)CCC4=C3[C@@H](c3ccc(N(C)C)cc3)C[C@@]21C
inactive: [17] | [6] | [7] | [10] | [13] | [14] | [15]
active: [1] 77.2 µM | [2] 79.8 µM | [3] 53.4 µM | [5] 45.2 µM and 19.9 µM | [6] 20.1 µM | [8] 72.6 µM and 22 µM | [9] 65.8 µM and 20.7 µM | [12] 82.8 µM

Nc1cccc2c(N)cccc12
not listed: [18]
inactive: all other assays above
